# HCV inh: inhibitors of hepatitis C virus infection; Huh7.5.1 HCVcc-Cre infection, luciferase reporter, 44 h; Potency, µM (doses to about 41.8 µM), inactives show at the top dose activity change, negative = inhibition, most hits filed as inhibitors; hit rate 3.4% among 340,000; AID 651820; also: potency is read from the fitted curve at half-maximal effect; % is scaled to controls: 0 for no effect and ±100 for the full control effect
#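 Infectious HCV cell culture screen: compound-treated cells (1,000/well, pre-plated 4 h) are infected with HCVcc-Cre at roughly 0.5 moi and grown 44 h. Infection is quantified by luciferase signal after 15 min substrate incubation at room temperature.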
# SARS PLP yeast: SARS-CoV PLP inhibition in yeast; S. cerevisiae expressing SARS-CoV PLpro, growth rescue; Potency, µM (titrated, usually from 32.9 µM), for the others: at the highest dose activity, positive = growth rescue, usual class: activators; hit rate 0.19% among 330,000; calls by dose curve; also: potency is read from the fitted curve at half-maximal effect; 0% is about no effect; nearly all actives have a fitted effect of over 55% in size
# Pf growth 96h: P. falciparum growth inhibition at 96 hours | Potency, µM (top dose mostly 28.7 µM), inactives show top-dose activity change, negative = inhibition, most hits filed as inhibitors | P. falciparum luciferase reporter growth, 96 h | hit rate 6.9% among 320,000; also: potency is read from the fitted curve at half-maximal effect; % is scaled to controls: 0 for no effect and ±100 for the full control effect
#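 Plates of compound plus infected erythrocytes (2% hematocrit, 0.05% parasitemia final) incubate 96 hours, 37 C, 5% CO2. Detection reagent added; reduced luminescence from the parasites' luciferase reporter flags inhibition.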
# Sm TGR inh: inhibitors of Schistosoma mansoni thioredoxin glutathione reductase | Potency, µM (doses to about 114 µM), without a hit: at the highest dose activity change, negative = inhibition, usual class: inhibitors | purified TGR, DTNB reduction, TNB absorbance 405 nm | hit rate 3% among 360,000 | Q962Y6 | AID 485364; also: potency is read from the fitted curve at half-maximal effect; % is scaled to controls: 0 for no effect and ±100 for the full control effect; nearly all actives have a fitted effect of over 60% in size
#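 TGR 20 nM + NADPH 100 uM (dispensed conc.), cpd preinc 15 min RT; start with NADPH (500 uM addition) then DTNB (15 mM addition). Kinetic TNB absorbance, 405 nm filter. Four-parameter Hill fit across titration.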
# HCMV antiviral: blocks human cytomegalovirus replication | HFF cells, HCMV-luciferase reporter, 72 h; stronger effect = lower value | activity change, negative = inhibition, % at 57.5 µM | hit rate 4.5% among 410,000 | AID 1259415; in the data active = activity change below about -60%; inconclusive = no clear call, values can overlap the other calls; inactive = above about -39%; also: % is scaled to controls: 0 for no effect and ±100 for the full control effect
#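 Steps: HFFs plated, 16 h 37C; compounds added; HCMV-luciferase added to MOI 1 PFU/cell; 72 h 37C; OneGlo reagent, 5 min room temperature; luminescence read, normalized to controls.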
# Pf growth 48h: P. falciparum growth inhibition at 48 hours (one generation). P. falciparum luciferase growth in erythrocytes, 48 h. Potency, µM (top dose mostly 28.7 µM), inactives show at the highest dose activity change, negative = inhibition, most hits filed as inhibitors. hit rate 5.9% among 310,000; also: potency is read from the fitted curve at half-maximal effect; % is scaled to controls: 0 for no effect and ±100 for the full control effect
#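 Luciferase-expressing parasites in RBCs, 2% Hct / 0.1% parasitemia final; RPMI 1640 + 0.5% Albumax; 37 C, 5% CO2, one generation; luminescence read-out, lower signal = inhibition.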
# The depositor's hits bear a star; ? = inconclusive; . = no result shown; + = active, no number; ! = not confirmed by another sample. Shown are actives, neighbours in structure and some others; about 15% of the full set was active somewhere. Unless noted, calls follow the shape of the dose curve; as a rule, active = well fitted curve in the direction sought with a large enough effect; inconclusive = small, poorly fitted or top-dose-only effect, or another doubt; inactive = no such curve, though single readings can be large; an effect the other way counts as inactive or inconclusive.
SMILES,HCV inh,SARS PLP yeast,Pf growth 96h,Sm TGR inh,HCMV antiviral,Pf growth 48h
CCCCN(CC)CCNC(=O)c1cc2c(=O)n(C)c3ccccc3c2s1,?,2%,?,0%,150,?
O=C(NCCC1CCCCN1S(=O)(=O)c1ccccc1)C(=O)NCc1cccnc1 (centres undefined),12%,0%,?,-2%,-21,0%
O=C(NCC(c1ccco1)N1CCOCC1)c1cccc([N+](=O)[O-])c1 (centres undefined),1%,2%,0%,-7%,-6,-30%
COC(=O)c1ccccc1-c1ccc(C(c2c(C)[nH][nH]c2=O)c2c(C)[nH][nH]c2=O)o1,12%,-1%,57%,-1%,-34,?
COc1ccccc1CN1C[C@@H]2C[C@@H](c3[nH]c4c(C)cccc4c3C)N3CCC[C@@]23C1=O,-29%,-1%,12µM*,-14%,6,6.6µM*
Cc1ccccc1CN1CCN(S(C)(=O)=O)CC1,9%,19%,-1%,-4%,1,1%
CC1(c2ccccc2)NC(=O)N(NC(=O)COC(=O)c2cc(Br)ccc2O)C1=O (centres undefined),8%,0%,-3%,0%,-7,0%
CC(=O)Nc1ccc(S(=O)(=O)N2CCC(c3nnc(-c4ccc(C)cc4)o3)CC2)cc1,-9%,-2%,?,-1%,-96*,?
O=C(C1CCN(S(=O)(=O)N2CCC3(CC2)OCCO3)CC1)N1CCN(Cc2ccccc2)CC1,4%,-2%,?,5%,9,51%
CCOc1ccc(N(CC(=O)Nc2ccc3c(c2)OCCO3)S(=O)(=O)c2c(C)noc2C)cc1,-12%,1%,10µM*,15%,-21,.
CN(C(=O)CC1C(=O)NCCN1Cc1ccc(F)c(F)c1)C1CCOCC1 (centres undefined),16%,-1%,?,45µM*,-21,43%
COc1cc(C(=O)Nc2ccc3c(c2)OCCO3)ccc1OC(F)F,?,-2%,?,-8%,121,14%
OC(COc1ccc(F)cc1)CN1CCN(CC(O)COc2ccc(F)cc2)CC1 (centres undefined),32µM*,0%,18%,-5%,5,-18%
CCCc1ccc(-c2ccc(-c3noc(-c4ccncc4)n3)cc2)nc1,?,7%,10µM*,-17%,-38,0%
CCN(CC)c1ccc(/C=C(/C#N)c2nc3ccccc3[nH]2)c(OC(C)C)c1,2µM*,-11%,?,8%,-35,?
COc1ccc(/C=N/Nc2nccnc2Cl)c(OC)c1,-30%,0%,8%,.,-10,-12%
Cc1ccc(S(=O)(=O)Cc2ccc(C(=O)NC3CCCC3)o2)cc1,5%,-1%,0%,?,-11,1%
Cc1cc(Sc2nnc(N)s2)c2ccccc2n1,?,-1%,-17%,4µM*,-108*,?
O=C(Nc1nc2n(n1)C(c1ccccc1)C=C(c1ccccc1)N2)c1ccco1 (centres undefined),-4%,7%,?,1.8µM*,-2,8.3µM*
O=C(CCCNC(=O)/C(=C/c1ccccc1F)NC(=O)c1ccccc1)OCc1ccccc1,?,-25%,2%,-6%,-30,-11%
Cn1cc(C(=O)N/N=C/c2ccc([N+](=O)[O-])cc2)c2ccccc21,4%,2%,4%,-1%,-16,0%
Cc1ccc(SCc2cc(=O)[nH]c(/N=C(\N)Nc3ccccc3Sc3ccccc3)n2)cc1,15%,-8%,10µM*,1%,-94*,?
Cc1ccc(CNS(=O)(=O)c2ccc3[nH]c4c(c3c2)CCCCC4)cc1,.,.,.,33%,0,.
Cc1ccc(CNc2ncnc3ccc(-c4ccc(CO)o4)cc23)o1,.,.,.,.,-33,.
N#Cc1ccc(N=c2ssnc2Cl)cc1,26%,-6%,12µM*!,?,-30,43%
SMILES,HCV inh,SARS PLP yeast,Pf growth 96h,Sm TGR inh,HCMV antiviral,Pf growth 48h
CCCC/C(C)=C/[C@@H](NP(=O)(c1ccccc1)c1ccccc1)c1ccccc1,2.8µM*,-64%,15µM*,-21%,-23,?
C=CCNC(=O)c1ccc(-c2ccc([N+](=O)[O-])cc2)o1,-9%,8%,31%,18µM*,?,64%
CC(C)OC(=O)c1ccc(NC(=O)Cn2c(-c3nonc3N)nc3ccccc32)cc1,-5%,9%,8.3µM*,0%,11,10µM*
O=C(c1nc2ccccn2c1CNCC1OCCc2ccccc21)N1CCOCC1 (centres undefined),10%,0%,12µM*,10%,-20,12%
C=CCn1c(COc2ccc3c(c2)CCCC3)nnc1SCC(=O)Nc1cccc(SC)c1,11µM*,-7%,-7%,31%,25,-22%
Cc1ccc(S(=O)(=O)N2CCN(C(=O)N3CCOCC3)C2C(C)C)cc1 (centres undefined),17%,-1%,12µM*,14%,36,-18%
CCOc1ccccc1CNC(=O)c1cc2cc(S(=O)(=O)N3CCCCC3)ccc2n1C,.,.,.,-1%,31,.
CCc1cccc(NC(=O)Cn2c(=O)c3cccn3c3ccccc32)c1,11%,0%,1%,-16%,-32,10%
CCC(C)(C)c1ccc2c(c1)C(=O)c1ccccc1C2=O,?,-63%,?,-9%,3,222%
CC1CCCCN1S(=O)(=O)c1ccc(N(C(=O)c2cnccn2)C(C(=O)NC2CCCCC2)c2cccs2)cc1 (centres undefined),?,2%,8.3µM*,-12%,-16,12µM*
COc1ccccc1NC(=O)COc1ccc(C(=O)NCC2CCCO2)cc1OC (centres undefined),0%,0%,.,.,0,.
CCC(=O)[C@@]1(C)[C@H](C)C[C@@H]2[C@@H]3CCC4=CC(=O)C=C[C@@]4(C)[C@H]3[C@H](O)C[C@]21C,.,.,2.6µM*,.,.,2.6µM*
Cc1ccccc1CS(=O)(=O)Cc1ccc(C(=O)NC2CCCCC2)o1,10%,4%,?,-29%,0,8%
COc1ccc(CNC(=O)C2CCCN(S(=O)(=O)N3CCC(C)CC3)C2)c(OC)c1 (centres undefined),-3%,0%,?,6%,+,7%
OC1(c2ccc(Br)cc2)CCN(Cc2cccc(Br)c2)CC1,-17%,-4%,4.7µM*,-34%,-17,?
CCOc1ccccc1-n1c(SCC(=O)Nc2ccccc2C(=O)O)nc2ccccc2c1=O,23%,-1%,72%,15%,-81*,?
O=C1CSC(=S)N1c1cccc(F)c1,-15%,3%,10µM*,10%,95,27%
O=[N+]([O-])c1ccc2c(c1)ncn2-c1ccccc1,?,29%,?,0%,-70*,29%
COc1ccccc1/C=C/c1nc2ccc(OC(C)=O)cc2c(=O)o1,26%,7%,1.7µM*,?,-20,2%
COc1ccc(NC(=O)COC(=O)c2c(F)cccc2Cl)cc1OC,.,1%,175%,-1%,-11,128%
N#C/C(=C(\O)c1cc(Cl)sc1Cl)c1nc2ccccc2[nH]1,-5%,12%,14%,-15%,-34,9%
C[C@H]1CCC[C@@]2(O[C@H](CCO)C[C@H](O)[C@H]2O)O1,25%,.,.,.,-8,.

# Bioassay records from PubChem.
